{
  "source": "PubChem BioAssay (NCI)",
  "note": "Values joined by “and” are separate entries in the source; they are usually repeats but may differ in a detail not shown here. Equal entries are not always repeated. Compounds without any hit were thinned out: in the full panel of roughly 83,000, 20% have a hit.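 The test compound was applied at a single concentration to cells in 96-well plates for 48 hours, and percent growth was recorded.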 Values without a mark were called inactive. Active and inactive are the calls of the source. The calls were made as follows: active = growth percent below 10; inactive = the rest.",
  "data": [
    {"tested_on": "HL-60(TB) leukemia", "experiment": "NCI-60 one-dose screen, 48 h (100 = growth as untreated, 0 = no growth, -100 = all killed)", "conditions": "10 µM unless noted", "values": [
      {"smiles": "CC(C)c1[nH]ncc1-c1nc2ccc3[nH]ncc3c2c2c1CCCC2", "growth": "13.4%"},
      {"smiles": "CCNc1cc(-c2cccc(OC(F)(F)F)c2)nc2ccc(N3CCCC3)cc12", "growth": "-47.1% (active)"},
      {"smiles": "C=C1C(=O)O[C@H]2[C@H]1CC/C(COC(=O)CCSCCC(=O)OC/C1=C/CC[C@@]3(C)O[C@H]3[C@H]3OC(=O)C(=C)[C@@H]3CC1)=C\\CC[C@@]1(C)O[C@@H]21", "growth": "-58.2% (active)"},
      {"smiles": "O=C(Nc1nc2ccc(C(=O)N3CCN(c4ccc(Cl)c(Cl)c4)CC3)cc2s1)c1ccc(NCCc2ccccc2)c([N+](=O)[O-])c1", "growth": "101%"},
      {"smiles": "O=C(CN1CCOCC1)N1CCOCC1", "growth": "101% and 109%"},
      {"smiles": "COc1ccc(Nc2ncccc2C(=O)NCc2cn(Cc3cccc(Oc4ccccc4)c3)nn2)cc1", "growth": "32.1%"},
      {"smiles": "Nc1c(C(=O)Nc2cccc(F)c2)sc2nc3c(cc12)C(=O)CCC3", "growth": "31.2%"},
      {"smiles": "CCCCCCCCCCCCCCCCSC(=NCC)NCC", "growth": "-59.1% (active)"},
      {"smiles": "Cc1c(C(=O)NO)sc2ncnc(Nc3ccc(NC(=S)Nc4ccccc4)cc3)c12", "growth": "103%"},
      {"smiles": "CCOC(=O)[C@]1(Br)CC[C@@]1(Br)C(=O)OCC", "growth": "47.7%"},
      {"smiles": "CN(c1cc2ncc(=O)[nH]c2cc1NC(N)=NCc1ccc(Cl)cc1)C1CCCCC1", "growth": "52.9%"},
      {"smiles": "COc1ccc(C(=O)C(=O)c2ccccc2)cc1", "growth": "94.2%"},
      {"smiles": "CNC(=O)c1ccccc1Nc1nc(Nc2ccc3c(c2OC)CCC[C@H](N2CCN(CCO)CC2)C3)ncc1Cl", "growth": "-45.7% (active)"},
      {"smiles": "COc1ccc(-c2coc3c(CO)c(O)ccc3c2=O)cc1", "growth": "-24.9% (active)"},
      {"smiles": "N#C/C(=C\\c1ccc(Br)cc1)n1nnc2cccc(F)c21", "growth": "-9.67% (active)"},
      {"smiles": "O=C(Nc1nc2ccc(F)cc2s1)c1cccnc1Nc1ccc(Cl)cc1", "growth": "33.3%"},
      {"smiles": "O=Nc1c(O)ccc2ccccc12.O=Nc1c(O)ccc2ccccc12.O=Nc1c([O-])ccc2ccccc12.[Fe+3]", "growth": "105%"},
      {"smiles": "COC1C(=O)CCC2(CO2)C1(O)C1(C)OC1CCC(C)C", "note": "(stereo not given)", "growth": "68%"},
      {"smiles": "O=C(Nc1nc2c(s1)CCc1c-2c(Br)n(Cc2ccccc2)c1Br)c1ccccc1", "growth": "84.3%"},
      {"smiles": "CC12CCCCC1C(C(N)=O)C(=O)O2", "note": "(stereo not given)", "growth": "102%"},
      {"smiles": "CCc1ccccc1-n1c(-c2ccc(Cl)cc2)cc(-c2ccc(OC)cc2)c(C#N)c1=O", "growth": "68.8%"},
      {"smiles": "Cc1c(C)c(N2C(=O)C=CC2=O)c(C)c(C)c1N1C(=O)C=CC1=O", "growth": "57.5%"},
      {"smiles": "Cc1cccc([N+](=O)[O-])c1Cl", "growth": "115%"},
      {"smiles": "CN1CCN(Cc2ccc3c(NNC(=O)c4ccccc4)nc4cc(F)ccc4n23)CC1", "growth": "7.8% (active)"},
      {"smiles": "CCN(CC)c1ccc2c(c1)Oc1nc(N)c(C#N)c(N)c1C2Sc1ccc(SC)cc1", "note": "(stereo not given)", "growth": "-31.7% (active)"}
    ]}
  ]
}
